Source: the supplement of paper PMC9262897, “Low-cost anti-mycobacterial drug discovery using engineered E. coli” (Nature Communications, 2022)
Structures can show the parent of a compound that is named as a salt. ± gives the standard deviation of the averaged measurements.

Assays:
Assay in all cases: growth (OD600 after 10 h); higher = more growth (less inhibition)
[1] = system: E. coli TESEC Alr+ wild-type control; details: compound 0.1 mM; raw OD600 reference: median of DMSO wells 0.241, cell-free background 0.041
Procedure: (§1)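 TESEC Mtb Alr E. coli, or the Alr+ wild-type control, in 384-well plates with Prestwick library compounds at 0.1 mM and 1% DMSO, across arabinose induction levels of 1E3 to 1E7 nM. Growth is read as OD600 after 10 h at 37 °C in triplicate biological replicates.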

E. coli TESEC Mtb Alr [2] = details: compound 0.1 mM
Procedure: as §1

E. coli TESEC Mtb Asd = details: compound 0.1 mM
Procedure: (§2)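 TESEC E. coli strains in which the native enzyme is deleted and replaced by arabinose-inducible Mtb Asd, DapB, CysH or TrpD, each grown in its selective medium. Strains were screened against the Prestwick library at 0.1 mM and 1% DMSO in 384-well format at low and high arabinose induction. Growth is read as OD600 after 10 h in triplicate.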

E. coli TESEC Mtb DapB = details: compound 0.1 mM
Procedure: as §2

[3] = system: E. coli TESEC Alr+ wild-type control; details: compound 0.1 mM; raw OD600 reference: median of DMSO wells 0.49, cell-free background 0.052
Procedure: (§3)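 TESEC Mtb Alr E. coli (ΔaraC ΔtolC ΔentC Δalr ΔdadX, arabinose-inducible Mtb Alr) or the Alr+ wild-type control strain, grown in defined M9-fructose medium without D-alanine in 96-well plates with Prestwick library compounds at 0.1 mM and 1% DMSO. Low Alr induction is 0.1 µM arabinose and high induction is 10 mM arabinose.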

E. coli TESEC Mtb Alr [4] = details: compound 0.1 mM; remark: listed apart in the source
Procedure: as §3

[5] = arabinose 1000 nM, raw OD600 reference: median of DMSO wells 0.294, cell-free background 0.041
[6] = arabinose 10000 nM, raw OD600 reference: median of DMSO wells 0.264, cell-free background 0.041
[7] = arabinose 100000 nM, raw OD600 reference: median of DMSO wells 0.201, cell-free background 0.041
[8] = arabinose 1000000 nM, raw OD600 reference: median of DMSO wells 0.193, cell-free background 0.041
[9] = arabinose 10000000 nM, raw OD600 reference: median of DMSO wells 0.146, cell-free background 0.041
[10] = arabinose induction (level): High, raw OD600 reference: median of DMSO wells 0.331, cell-free background 0.041
[11] = arabinose induction (level): Low, raw OD600 reference: median of DMSO wells 0.417, cell-free background 0.041
[12] = arabinose induction (level): High, raw OD600 reference: median of DMSO wells […], cell-free background 0.041
[13] = arabinose induction (level): Low, raw OD600 reference: median of DMSO wells 0.227, cell-free background 0.041
[14] = arabinose 100 nM, raw OD600 reference: median of DMSO wells 0.413, cell-free background 0.052
[15] = arabinose 10000000 nM, raw OD600 reference: median of DMSO wells […], cell-free background 0.052

| SMILES | growth [1] | growth (E. coli TESEC Mtb Alr [2]; [5]) | growth (E. coli TESEC Mtb Alr [2]; [6]) | growth (E. coli TESEC Mtb Alr [2]; [7]) | growth (E. coli TESEC Mtb Alr [2]; [8]) | growth (E. coli TESEC Mtb Alr [2]; [9]) | growth (E. coli TESEC Mtb Asd; [10]) | growth (E. coli TESEC Mtb Asd; [11]) | growth (E. coli TESEC Mtb DapB; [12]) | growth (E. coli TESEC Mtb DapB; [13]) | growth [3] | growth (E. coli TESEC Mtb Alr [4]; [14]) | growth (E. coli TESEC Mtb Alr [4]; [15]) |
| --- | --- | --- | --- | --- | --- | --- | --- | --- | --- | --- | --- | --- | --- |
| CS(=O)(=O)Nc1ccc([N+](=O)[O-])cc1Oc1ccccc1 [Nimesulide] | 0.1929 ± 0.00095 | 0.206 ± 0.0095 | 0.247 ± 0.0073 | 0.149 ± 0.0051 | 0.137 ± 0.0025 | 0.139 ± 0.0087 | 0.272 ± 0.088 | 0.329 ± 0.056 | 0.201 ± 0.0065 | 0.248 ± 0.091 | 0.3996 ± 0.002 | 0.359 ± 0.026 | 0.286 ± 0.01 |
| CN(C)CCCN1c2ccccc2Sc2ccc(C(F)(F)F)cc21 [Triflupromazine hydrochloride] | 0.0405 ± 0.00036 | 0.03957 ± 0.00015 | 0.0392 ± 0.00026 | 0.0407 ± 0.00062 | 0.0391 | 0.042 ± 0.00055 | 0.0504 ± 0.0028 | 0.0491 ± 0.0012 | 0.0483 ± 0.00081 | 0.211 ± 0.15 | 0.049 ± 0.00076 | 0.298 ± 0.21 | 0.0543 ± 0.0015 |
| CC1Cc2ccccc2N1NC(=O)c1ccc(Cl)c(S(N)(=O)=O)c1 (stereo unspecified) [Indapamide] | 0.225 ± 0.0038 | 0.278 ± 0.01 | 0.27 ± 0.011 | 0.191 ± 0.015 | 0.159 ± 0.0057 | 0.15 ± 0.009 | 0.224 ± 0.01 | 0.442 ± 0.03 | 0.208 ± 0.016 | 0.216 ± 0.021 | 0.497 ± 0.015 | 0.425 ± 0.014 | 0.336 ± 0.018 |
| CN1C(C)(C)CCCC1(C)C [Pempidine tartrate] | 0.245 ± 0.0082 | 0.307 ± 0.017 | 0.284 ± 0.0059 | 0.183 ± 0.026 | 0.196 ± 0.0024 | 0.143 ± 0.011 | 0.343 ± 0.023 | 0.434 ± 0.024 | 0.203 ± 0.024 | 0.239 ± 0.043 | 0.572 ± 0.089 | 0.4074 ± 0.0021 | 0.335 ± 0.011 |
| C#C[C@]1(O)CC[C@H]2[C@@H]3CCc4cc(OC)ccc4[C@H]3CC[C@@]21C [Ethynylestradiol 3-methyl ether] | 0.193 ± 0.01 | 0.279 ± 0.0063 | 0.262 ± 0.013 | 0.184 ± 0.015 | 0.163 ± 0.0052 | 0.149 ± 0.0072 | 0.383 ± 0.025 | 0.413 ± 0.06 | 0.204 ± 0.031 | 0.226 ± 0.025 | 0.564 ± 0.025 | 0.405 ± 0.011 | 0.348 ± 0.024 |
| CC(=O)SCC(Cc1ccccc1)C(=O)NCC(=O)OCc1ccccc1 (stereo unspecified) [Racecadotril] | 0.183 ± 0.0055 | 0.26 ± 0.016 | 0.241 ± 0.011 | 0.23 ± 0.022 | 0.132 ± 0.0014 | 0.189 ± 0.0054 | 0.28 ± 0.053 | 0.215 ± 0.013 | 0.172 ± 0.012 | 0.24 ± 0.023 | 0.502 ± 0.028 | 0.398 ± 0.0054 | 0.298 ± 0.0095 |
| CCn1cc(C(=O)O)c(=O)c2cc(F)c(N3CCN(C)CC3)cc21 [Pefloxacine] | 0.0478 ± 0.00026 | 0.0453 ± 0.00047 | 0.0396 ± 0.00047 | 0.0454 ± 0.0017 | 0.04 ± 0.00096 | 0.05157 ± 0.0004 | 0.0645 ± 0.0063 | 0.0631 ± 0.0043 | 0.0696 ± 0.0096 | 0.0585 ± 0.002 | 0.0507 ± 0.0001 | 0.0539 ± 0.00064 | 0.0515 ± 0.00064 |
